Assay results as given in article PMC7862700, “An all-to-all approach to the identification of sequence-specific readers for epigenetic DNA modifications on cytosine”.

Columns and labels:
Experiment in all cases: DAPPL (digital affinity profiling via proximity ligation, sequencing); 10 mM Tris-HCl pH 7.5, 50 mM NaCl, 1 mM DTT, 4% glycerol, room temperature, 30 min; GST-TFs on glutathione beads, 16-mer random dsDNA library, 0.1% formaldehyde crosslink after washing; high values mean tight binding
Settings in all cases: protein: recombinant; tags: N-terminal GST; dsDNA, one strand shown
[1] = molecular target: T1, FLI1 (Homo sapiens, UniProt Q01543 1-452)
T1 sequence: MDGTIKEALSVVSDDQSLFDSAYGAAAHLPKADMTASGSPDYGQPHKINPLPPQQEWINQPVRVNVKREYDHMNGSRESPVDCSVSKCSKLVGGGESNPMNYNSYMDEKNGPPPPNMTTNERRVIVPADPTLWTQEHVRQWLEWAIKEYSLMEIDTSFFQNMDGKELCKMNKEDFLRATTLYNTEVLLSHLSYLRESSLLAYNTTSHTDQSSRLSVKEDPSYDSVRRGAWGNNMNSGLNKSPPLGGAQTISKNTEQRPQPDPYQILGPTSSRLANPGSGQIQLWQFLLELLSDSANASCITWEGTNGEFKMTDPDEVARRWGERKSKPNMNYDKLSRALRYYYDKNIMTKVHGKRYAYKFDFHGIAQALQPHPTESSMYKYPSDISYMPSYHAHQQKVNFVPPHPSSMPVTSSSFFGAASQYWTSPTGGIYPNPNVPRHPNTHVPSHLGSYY
Procedure, shortened: (§1)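 Binding signal is each hexamer's read frequency for a factor divided by its frequency in the tag-only sample. The factors were GST-fused human transcription factors from yeast, captured on glutathione beads, DNA-barcoded and pooled with that sample. Pools were incubated with 200 nmole of a random double-stranded 16-mer DNA library in Tris/NaCl/DTT/glycerol buffer at room temperature for 30 min, then washed, crosslinked with 0.1% formaldehyde, proximity-ligated with BsaI/T4 ligase (1 h, 37 °C), PCR-amplified and sequenced on an Illumina NextSeq500.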

[2] = molecular target: T2, ELK1 (Homo sapiens, UniProt P19419 1-428)
T2 sequence: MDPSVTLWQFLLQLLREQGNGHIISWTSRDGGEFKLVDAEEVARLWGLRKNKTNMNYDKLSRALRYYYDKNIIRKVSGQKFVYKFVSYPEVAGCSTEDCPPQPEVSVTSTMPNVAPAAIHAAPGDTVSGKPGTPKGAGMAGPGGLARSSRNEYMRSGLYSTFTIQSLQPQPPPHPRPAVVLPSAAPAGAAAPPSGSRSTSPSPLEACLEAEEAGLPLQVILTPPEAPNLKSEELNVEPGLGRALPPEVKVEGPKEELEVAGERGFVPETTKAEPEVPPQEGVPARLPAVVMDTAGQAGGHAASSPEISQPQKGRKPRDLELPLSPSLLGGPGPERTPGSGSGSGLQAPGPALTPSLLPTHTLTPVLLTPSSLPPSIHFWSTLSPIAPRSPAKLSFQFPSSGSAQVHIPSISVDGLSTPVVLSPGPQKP
Procedure, shortened: as §1

[3] = molecular target: T3, GABPA (Homo sapiens, UniProt Q06546 1-454)
T3 sequence: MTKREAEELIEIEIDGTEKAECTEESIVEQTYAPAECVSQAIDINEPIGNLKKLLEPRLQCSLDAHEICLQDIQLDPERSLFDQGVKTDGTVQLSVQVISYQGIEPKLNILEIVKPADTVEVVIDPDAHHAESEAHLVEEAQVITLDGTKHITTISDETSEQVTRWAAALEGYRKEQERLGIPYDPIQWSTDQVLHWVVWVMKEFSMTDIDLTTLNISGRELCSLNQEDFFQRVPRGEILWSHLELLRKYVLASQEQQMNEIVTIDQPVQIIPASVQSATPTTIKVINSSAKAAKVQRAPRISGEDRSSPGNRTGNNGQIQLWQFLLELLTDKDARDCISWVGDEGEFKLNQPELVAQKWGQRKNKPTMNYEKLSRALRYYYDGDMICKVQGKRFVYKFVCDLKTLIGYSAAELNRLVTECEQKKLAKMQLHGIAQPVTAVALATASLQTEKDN
Procedure, shortened: as §1

[4] = molecular target: T4, ERG (Homo sapiens, UniProt P11308 1-479)
T4 sequence: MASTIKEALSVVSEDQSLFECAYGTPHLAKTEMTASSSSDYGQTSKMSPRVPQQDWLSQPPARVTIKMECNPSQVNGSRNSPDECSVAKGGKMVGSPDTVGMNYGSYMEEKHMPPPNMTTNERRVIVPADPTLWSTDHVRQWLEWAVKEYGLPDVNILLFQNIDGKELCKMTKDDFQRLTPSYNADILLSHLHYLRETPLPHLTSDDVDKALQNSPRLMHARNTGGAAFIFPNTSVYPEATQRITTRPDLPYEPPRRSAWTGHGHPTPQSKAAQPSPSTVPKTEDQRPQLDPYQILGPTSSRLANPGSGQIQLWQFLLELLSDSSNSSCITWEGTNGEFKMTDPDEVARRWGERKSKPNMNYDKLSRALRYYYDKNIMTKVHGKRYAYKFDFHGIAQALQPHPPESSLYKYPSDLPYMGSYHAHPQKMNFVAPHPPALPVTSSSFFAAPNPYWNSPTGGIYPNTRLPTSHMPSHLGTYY
Procedure, shortened: as §1

[5] = molecular target: ELF1 (Homo sapiens, UniProt P32519 1-619)
Procedure, shortened: as §1

[6] = molecular target: T5, EHF (Homo sapiens, UniProt Q9NZC4 1-300)
T5 sequence: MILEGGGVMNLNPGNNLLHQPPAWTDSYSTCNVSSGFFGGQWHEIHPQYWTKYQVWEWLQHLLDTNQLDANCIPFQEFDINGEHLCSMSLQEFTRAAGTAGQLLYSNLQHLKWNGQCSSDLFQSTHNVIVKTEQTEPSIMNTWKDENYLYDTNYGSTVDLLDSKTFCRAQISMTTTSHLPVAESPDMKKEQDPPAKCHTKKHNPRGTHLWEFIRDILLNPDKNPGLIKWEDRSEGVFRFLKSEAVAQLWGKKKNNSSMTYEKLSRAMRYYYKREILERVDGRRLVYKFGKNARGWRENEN
Procedure, shortened: as §1

[7] = molecular target: SPI1 (Homo sapiens, UniProt P17947 1-270)
Procedure, shortened: as §1

[8] = molecular target: SPIB (Homo sapiens, UniProt Q01892 1-262)
Procedure, shortened: as §1

[9] = molecular target: T6, ELK3 (Homo sapiens, UniProt P41970 1-407)
T6 sequence: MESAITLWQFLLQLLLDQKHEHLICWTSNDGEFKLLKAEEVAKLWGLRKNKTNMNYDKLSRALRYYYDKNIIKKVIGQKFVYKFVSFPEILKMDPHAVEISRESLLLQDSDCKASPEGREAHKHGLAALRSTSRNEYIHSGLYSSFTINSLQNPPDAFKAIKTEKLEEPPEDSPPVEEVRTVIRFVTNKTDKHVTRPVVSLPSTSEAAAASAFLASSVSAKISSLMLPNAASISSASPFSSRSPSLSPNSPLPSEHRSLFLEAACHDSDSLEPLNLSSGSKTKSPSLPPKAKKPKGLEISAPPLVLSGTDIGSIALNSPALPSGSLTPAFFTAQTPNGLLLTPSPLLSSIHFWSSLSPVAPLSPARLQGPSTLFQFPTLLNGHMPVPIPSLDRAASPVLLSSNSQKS
Procedure, shortened: as §1

ELF1, sequence (P32519 whole entry): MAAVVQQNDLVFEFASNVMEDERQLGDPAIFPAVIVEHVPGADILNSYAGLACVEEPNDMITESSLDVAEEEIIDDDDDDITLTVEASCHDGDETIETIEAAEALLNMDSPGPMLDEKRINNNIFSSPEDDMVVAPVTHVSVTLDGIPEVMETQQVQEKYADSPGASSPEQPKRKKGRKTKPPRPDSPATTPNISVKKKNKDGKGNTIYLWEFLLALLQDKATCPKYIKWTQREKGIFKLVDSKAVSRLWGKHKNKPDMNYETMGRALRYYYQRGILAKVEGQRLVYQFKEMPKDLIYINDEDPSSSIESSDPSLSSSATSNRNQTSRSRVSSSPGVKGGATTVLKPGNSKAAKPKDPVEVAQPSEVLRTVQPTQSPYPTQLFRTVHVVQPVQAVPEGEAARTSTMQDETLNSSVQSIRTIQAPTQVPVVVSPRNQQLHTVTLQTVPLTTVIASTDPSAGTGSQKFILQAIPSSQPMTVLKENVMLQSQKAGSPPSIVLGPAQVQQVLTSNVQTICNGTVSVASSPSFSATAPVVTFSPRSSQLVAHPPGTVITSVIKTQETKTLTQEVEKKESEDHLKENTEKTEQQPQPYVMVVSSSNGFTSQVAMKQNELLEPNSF
SPIB, sequence (Q01892 whole entry): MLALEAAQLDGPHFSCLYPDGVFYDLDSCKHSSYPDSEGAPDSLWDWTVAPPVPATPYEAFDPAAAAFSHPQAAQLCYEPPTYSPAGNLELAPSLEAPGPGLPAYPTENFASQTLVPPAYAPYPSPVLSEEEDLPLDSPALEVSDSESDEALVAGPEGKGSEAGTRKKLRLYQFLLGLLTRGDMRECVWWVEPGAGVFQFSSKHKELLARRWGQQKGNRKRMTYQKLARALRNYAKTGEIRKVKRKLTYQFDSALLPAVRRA

| Sequence | binding signal [1] | binding signal [2] | binding signal [3] | binding signal [4] | binding signal [5] | binding signal [6] | binding signal [7] | binding signal [8] | binding signal [9] |
| --- | --- | --- | --- | --- | --- | --- | --- | --- | --- |
| TTTTGC | 1.51 fold enrichment (6-mer frequency, TF over GST control) | 1.39 fold enrichment (6-mer frequency, TF over GST control) | 1.38 fold enrichment (6-mer frequency, TF over GST control) | 1.26 fold enrichment (6-mer frequency, TF over GST control) | 1.42 fold enrichment (6-mer frequency, TF over GST control) | 1.28 fold enrichment (6-mer frequency, TF over GST control) | 1.43 fold enrichment (6-mer frequency, TF over GST control) | 1.45 fold enrichment (6-mer frequency, TF over GST control) | 1.42 fold enrichment (6-mer frequency, TF over GST control) |
| CTCCTC | 1.36 fold enrichment (6-mer frequency, TF over GST control) | 1.38 fold enrichment (6-mer frequency, TF over GST control) | 1.39 fold enrichment (6-mer frequency, TF over GST control) | 1.26 fold enrichment (6-mer frequency, TF over GST control) | 1.32 fold enrichment (6-mer frequency, TF over GST control) | 1.54 fold enrichment (6-mer frequency, TF over GST control) | 1.39 fold enrichment (6-mer frequency, TF over GST control) | 1.4 fold enrichment (6-mer frequency, TF over GST control) | 1.31 fold enrichment (6-mer frequency, TF over GST control) |
| CCAAAA | 1.09 fold enrichment (6-mer frequency, TF over GST control) | 1.13 fold enrichment (6-mer frequency, TF over GST control) | 1.16 fold enrichment (6-mer frequency, TF over GST control) | 1.12 fold enrichment (6-mer frequency, TF over GST control) | 1.17 fold enrichment (6-mer frequency, TF over GST control) | 1.15 fold enrichment (6-mer frequency, TF over GST control) | 1.29 fold enrichment (6-mer frequency, TF over GST control) | 1.12 fold enrichment (6-mer frequency, TF over GST control) | 1.13 fold enrichment (6-mer frequency, TF over GST control) |
| ACTTTA | 1.12 fold enrichment (6-mer frequency, TF over GST control) | 1.26 fold enrichment (6-mer frequency, TF over GST control) | 1.29 fold enrichment (6-mer frequency, TF over GST control) | 1.17 fold enrichment (6-mer frequency, TF over GST control) | 1.21 fold enrichment (6-mer frequency, TF over GST control) | 1.2 fold enrichment (6-mer frequency, TF over GST control) | 1.33 fold enrichment (6-mer frequency, TF over GST control) | 1.19 fold enrichment (6-mer frequency, TF over GST control) | 1.22 fold enrichment (6-mer frequency, TF over GST control) |
| CTGCTC | 1.32 fold enrichment (6-mer frequency, TF over GST control) | 1.37 fold enrichment (6-mer frequency, TF over GST control) | 1.18 fold enrichment (6-mer frequency, TF over GST control) | 1.28 fold enrichment (6-mer frequency, TF over GST control) | 1.34 fold enrichment (6-mer frequency, TF over GST control) | 1.27 fold enrichment (6-mer frequency, TF over GST control) | 1.29 fold enrichment (6-mer frequency, TF over GST control) | 1.39 fold enrichment (6-mer frequency, TF over GST control) | 1.3 fold enrichment (6-mer frequency, TF over GST control) |
| TGGGAT | 1.12 fold enrichment (6-mer frequency, TF over GST control) | 1.17 fold enrichment (6-mer frequency, TF over GST control) | 1.3 fold enrichment (6-mer frequency, TF over GST control) | 1.13 fold enrichment (6-mer frequency, TF over GST control) | 1.25 fold enrichment (6-mer frequency, TF over GST control) | 1.25 fold enrichment (6-mer frequency, TF over GST control) | 1.29 fold enrichment (6-mer frequency, TF over GST control) | 1.24 fold enrichment (6-mer frequency, TF over GST control) | 1.17 fold enrichment (6-mer frequency, TF over GST control) |
| CCGTTC | 1.32 fold enrichment (6-mer frequency, TF over GST control) | 1.38 fold enrichment (6-mer frequency, TF over GST control) | 1.39 fold enrichment (6-mer frequency, TF over GST control) | 1.38 fold enrichment (6-mer frequency, TF over GST control) | 1.46 fold enrichment (6-mer frequency, TF over GST control) | 1.5 fold enrichment (6-mer frequency, TF over GST control) | 1.39 fold enrichment (6-mer frequency, TF over GST control) | 1.47 fold enrichment (6-mer frequency, TF over GST control) | 1.4 fold enrichment (6-mer frequency, TF over GST control) |
| ACAATA | 1.13 fold enrichment (6-mer frequency, TF over GST control) | 1.12 fold enrichment (6-mer frequency, TF over GST control) | 1.29 fold enrichment (6-mer frequency, TF over GST control) | 1.13 fold enrichment (6-mer frequency, TF over GST control) | 1.1 fold enrichment (6-mer frequency, TF over GST control) | 1.16 fold enrichment (6-mer frequency, TF over GST control) | 1.16 fold enrichment (6-mer frequency, TF over GST control) | 1.2 fold enrichment (6-mer frequency, TF over GST control) | 1.23 fold enrichment (6-mer frequency, TF over GST control) |
